The source of these data is PubChem BioAssay (Tox21).

A short description of experiment [1]: qHTS assay to identify small molecule agonists of the peroxisome proliferator-activated receptor delta (PPARd) signaling pathway - cell viability counter screen (AID 743211). Also: nearly all actives have a fitted effect of over 55% in size. Also: potency is read from the fitted curve at half-maximal effect. In short, it runs like this:
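HEK293H PPARd-bla, 3000 cells/well; 5 h preincubation 37C/5% CO2; cpd in DMSO, 17 h 37C; B/G FRET substrate 2 h RT; CellTiter-Glo 30 min RT, luminescence.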
A general note: qHTS replaces the single test concentration by a dilution series.

For experiment [2], the target named is Bile acid receptor (Homo sapiens) (UniProt Q96RI1). Kind of experiment: qHTS assay to identify small molecule antagonists of the farnesoid-X-receptor (FXR) signaling pathway (AID 743217; active = well fitted inhibition curve with a large enough effect in the signal ratio in the repeat runs, not every such curve was filed as active; the % refers to the signal ratio). The gist of the method: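 Test compounds are pin-transferred onto FXR-bla HEK 293T cells, then chenodeoxycholic acid is added at 50 uM final. After 16 h at 37 °C, LiveBLAzer B/G substrate is applied for 2 h at room temperature and fluorescence read.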

A short description of experiment [3]: qHTS assay to identify small molecule agonists of the farnesoid-X-receptor (FXR) signaling pathway - cell viability counter screen (AID 743218). Also: nearly all actives have a fitted effect of over 45% in size. The gist of the method: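 Quantitative HTS counter screen measuring ATP-based viability via CellTiter-Glo luminescence in HEK 293T cells carrying a UAS-driven beta-lactamase reporter, after 16 h compound exposure at 37 C.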

A short description of experiment [4]: qHTS assay to identify small molecule antagonists of the farnesoid-X-receptor (FXR) signaling pathway - cell viability counter screen (AID 743221; active = well fitted cell-killing curve with a large enough effect in the repeat runs, not every such curve was filed as active; also: nearly all actives have a fitted effect of over 50% in size). The gist of the method:
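Luminescence from CellTiter-Glo measures cytotoxicity in GeneBLAzer FXR-UAS-bla HEK 293T cells. Cells were exposed to compounds with 50 uM chenodeoxycholic acid (final) for 16 h at 37 C, in wells also used for the reporter readout.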

Experiment [5] addresses Vitamin D3 receptor (Homo sapiens) (UniProt P11473). Kind of experiment: qHTS assay to identify small molecule agonists of the vitamin D receptor (VDR) signaling pathway (AID 743222; calls by dose curve). In short, it runs like this:
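Tox21 cell reporter format: VDR-bla line, 16 h compound exposure in 5% CO2 at 37C, then fluorescence intensity after 2 h with LiveBLAzer B/G FRET substrate.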

Experiment [6] is described as follows: qHTS assay to identify small molecule agonists of the vitamin D receptor (VDR) signaling pathway - cell viability counter screen (AID 743224). Also: series mostly up to about 63 µM; nearly all actives have a fitted effect of over 50% in size. The gist of the method: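 CellTiter-Glo viability readout on VDR-bla cells, measured after 16 h of compound treatment at 37C in the same wells.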
The nature of experiment [7]: qHTS assay to identify small molecule antagonists of the vitamin D receptor (VDR) signaling pathway - cell viability counter screen (AID 743225). Also: nearly all actives have a fitted effect of over 50% in size. The gist of the method:
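Read-out: CellTiter-Glo luminescence measured 30 min after reagent addition at room temperature. Cells were VDR-bla HEK 293T exposed 16 h at 37C, 5% CO2, to compound with 3 nM final calcitriol agonist.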

A short description of experiment [8]: qHTS assay to identify small molecule agonists of the NFkB signaling pathway - cell viability counter screen (AID 1159515; calls by dose curve; also: series mostly up to about 61 µM; nearly all actives have a fitted effect of over 55% in size). The gist of the method:
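Tox21 library compounds were tested for cytotoxicity against NFkB-bla ME-180 cells during a 5 hr exposure at 37 C. CellTiter-Glo luminescence served as the viability read-out.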

Experiment [9] in a line: qHTS assay to identify small molecule agonists of the endoplasmic reticulum stress response signaling pathway (AID 1159516; active = well fitted activation curve with a large enough effect in the signal ratio in the repeat runs, not every such curve was filed as active; the % refers to the signal ratio). The gist of the method:
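Fluorescence at 460 and 530 nm (405 nm excitation) reports beta-lactamase from an ER stress response element in HeLa cells treated 5 hr at 37 C.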

Experiment [10] in a line: qHTS assay to identify small molecule antagonists of the retinoid-related orphan receptor gamma (ROR-gamma) signaling pathway - cell viability counter screen (AID 1159520). Also: nearly all actives have a fitted effect of over 50% in size. Also: potency is read from the fitted curve at half-maximal effect. The gist of the method:
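Tet-on ROR gamma CHO cells were given compounds for 2 hr, then doxycycline hyclate at 1 uM final, and incubated 16 hr at 37 C. Viability was measured as ATP content by CellTiter-Glo luminescence.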

Experiment [11] is described as follows: qHTS assay to identify small molecule agonists of the AP-1 signaling pathway - cell viability counter screen (AID 1159525; calls by dose curve; also: nearly all actives have a fitted effect of over 55% in size; also: potency is read from the fitted curve at half-maximal effect). In short, it runs like this: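 Same-well cytotoxicity counter screen of the Tox21 10K library in ME-180 cells. The readout is ATP-dependent luminescence after 5 h compound treatment. Data are normalised to DMSO and tetra n-octyl ammonium bromide controls.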

Experiment [12] is described as follows: qHTS assay to identify small molecule agonists of the AP-1 signaling pathway (AID 1159526; calls by dose curve; also: potency is read from the fitted curve at half-maximal effect).
The target in experiment [13] is Retinoic acid receptor RXR-alpha (Homo sapiens) (UniProt P19793). Kind of experiment: qHTS assay to identify small molecule agonists of the RXR signaling pathway (AID 1159527; calls by dose curve; also: nearly all actives have a fitted effect of over 35% in size). The gist of the method: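 Read-out: beta-lactamase FRET ratio (405 nm excitation, 460 and 530 nm emission) after 2 hr substrate loading at room temperature. Cells were RXR-alpha-UAS-bla HEK 293T treated with compounds for 16 hr in 2% charcoal-stripped FBS medium.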

Experiment [14] concerns the target Peroxisome proliferator-activated receptor delta (Homo sapiens) (UniProt Q03181). Kind of experiment: qHTS assay to identify small molecule agonists of the peroxisome proliferator-activated receptor delta (PPARd) signaling pathway (AID 743212; calls by dose curve). In short, it runs like this:
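Tox21 library screened in GeneBLAzer PPARd UAS-bla HEK293H cells. After compound treatment at 37 C, a FRET-based beta-lactamase substrate was applied for 2 h and fluorescence recorded.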

Experiment [15] is described as follows: qHTS assay to identify small molecule antagonists of the peroxisome proliferator-activated receptor delta (PPARd) signaling pathway - cell viability counter screen (AID 743213). Also: nearly all actives have a fitted effect of over 50% in size. The gist of the method: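 PPARd-bla HEK293H cells (3000/well) got compound plus 300 nM L165041 agonist for 17 h at 37 C. Viability in the same wells came from CellTiter-Glo luminescence after 30 min at room temperature.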

The target of experiment [16] is Nuclear receptor ROR-gamma (Homo sapiens) (UniProt P51449). Kind of experiment: qHTS assay to identify small molecule antagonists of the retinoid-related orphan receptor gamma (ROR-gamma) signaling pathway (AID 1159521). The gist of the method:
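CHO Tet-on RORγ, RORE-luc reporter. Cpd 2 h pre-incubation, then dox hyclate 1 uM final, 16 h, 37 C/5% CO2. ONE-Glo luminescence; decrease = antagonist.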

For experiment [17], the target named is Peroxisome proliferator-activated receptor delta (Homo sapiens) (UniProt Q03181). Kind of experiment: qHTS assay to identify small molecule antagonists of the peroxisome proliferator-activated receptor delta (PPARd) signaling pathway (AID 743215; active = well fitted inhibition curve with a large enough effect in the signal ratio in the repeat runs, not every such curve was filed as active; the % refers to the signal ratio;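 also: cells stimulated with agonist L165041 at 300 nM final during compound exposure; series mostly up to about 62 µM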). In short, it runs like this: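 Here, a reporter line (HEK293H, beta-lactamase under a UAS) measures PPARd signaling. Compounds are tested against agonist L165041 at 300 nM final concentration over 17 h at 37 C, with fluorescence read after substrate.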

For experiment [18], the target named is Bile acid receptor (Homo sapiens) (UniProt Q96RI1). Kind of experiment: qHTS assay to identify small molecule agonists of the farnesoid-X-receptor (FXR) signaling pathway (AID 743220; active = well fitted activation curve with a large enough effect in the signal ratio in the repeat runs, not every such curve was filed as active; the % refers to the signal ratio). In short, it runs like this:
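FXR-UAS-bla HEK 293T cells carrying a UAS-driven beta-lactamase reporter were plated for 5 h at 37C/5% CO2, then exposed to DMSO-dissolved Tox21 10K compounds for 16 h at 37C. A LiveBLAzer B/G FRET substrate was loaded for 2 h at room temperature before fluorescence reading.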

Experiment [19] addresses Vitamin D3 receptor (Homo sapiens) (UniProt P11473). Kind of experiment: qHTS assay to identify small molecule antagonists of the vitamin D receptor (VDR) signaling pathway (AID 743223; active = well fitted inhibition curve with a large enough effect in the signal ratio in the repeat runs, not every such curve was filed as active; the % refers to the signal ratio). In short, it runs like this:
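Antagonist mode uses 1alpha,25-dihydroxyvitamin D3 at 3 nM final as stimulus. VDR-bla cells receive compounds in DMSO, incubate 16 h at 37C, then a beta-lactamase FRET substrate for 2 h at room temperature before fluorescence measurement.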

Experiment [20] in a line: qHTS assay to identify small molecule agonists of the endoplasmic reticulum stress response signaling pathway - cell viability counter screen (AID 1159517; calls by dose curve). The gist of the method:
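In parallel with the ESRE reporter read, cytotoxicity was scored by CellTiter-Glo luminescence (30 min, room temperature) on HeLa ESRE-bla cells dosed for 5 hr.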

Results filed as inconclusive are left out. Active and inactive are the calls of the source. Unless noted, calls follow the shape of the dose curve; as a rule, active = well fitted curve in the direction sought with a large enough effect in the repeat runs; inconclusive = weak or mixed curves; inactive = no such curve, though single readings can be large; an effect the other way counts as inactive or inconclusive.

Sequence of Bile acid receptor (Homo sapiens) (Q96RI1 whole entry, looked up): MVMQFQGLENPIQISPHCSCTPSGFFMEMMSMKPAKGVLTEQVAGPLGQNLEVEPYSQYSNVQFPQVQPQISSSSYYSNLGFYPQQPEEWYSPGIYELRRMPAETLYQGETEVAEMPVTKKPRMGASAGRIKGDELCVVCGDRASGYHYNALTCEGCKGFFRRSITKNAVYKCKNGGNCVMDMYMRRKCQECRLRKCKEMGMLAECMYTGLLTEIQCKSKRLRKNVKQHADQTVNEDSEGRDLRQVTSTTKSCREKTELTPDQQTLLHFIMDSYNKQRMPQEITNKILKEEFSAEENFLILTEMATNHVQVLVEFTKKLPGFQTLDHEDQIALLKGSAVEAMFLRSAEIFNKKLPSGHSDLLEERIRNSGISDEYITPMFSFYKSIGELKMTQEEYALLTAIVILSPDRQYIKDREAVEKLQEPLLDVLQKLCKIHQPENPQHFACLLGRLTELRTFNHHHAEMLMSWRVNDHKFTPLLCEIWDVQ
Sequence of Vitamin D3 receptor (Homo sapiens) (P11473 whole entry, looked up): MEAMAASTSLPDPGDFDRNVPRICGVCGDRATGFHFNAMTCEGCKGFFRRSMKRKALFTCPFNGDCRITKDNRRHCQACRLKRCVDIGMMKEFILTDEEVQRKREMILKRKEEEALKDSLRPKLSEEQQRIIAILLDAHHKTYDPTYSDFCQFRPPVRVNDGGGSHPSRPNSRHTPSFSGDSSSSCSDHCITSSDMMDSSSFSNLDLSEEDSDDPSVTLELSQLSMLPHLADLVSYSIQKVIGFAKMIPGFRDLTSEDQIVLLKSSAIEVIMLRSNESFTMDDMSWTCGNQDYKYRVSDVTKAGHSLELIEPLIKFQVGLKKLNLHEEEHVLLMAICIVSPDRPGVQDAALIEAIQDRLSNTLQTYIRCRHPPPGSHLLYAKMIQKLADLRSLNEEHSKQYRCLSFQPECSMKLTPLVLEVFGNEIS
Sequence of Retinoic acid receptor RXR-alpha (Homo sapiens) (P19793 whole entry, looked up): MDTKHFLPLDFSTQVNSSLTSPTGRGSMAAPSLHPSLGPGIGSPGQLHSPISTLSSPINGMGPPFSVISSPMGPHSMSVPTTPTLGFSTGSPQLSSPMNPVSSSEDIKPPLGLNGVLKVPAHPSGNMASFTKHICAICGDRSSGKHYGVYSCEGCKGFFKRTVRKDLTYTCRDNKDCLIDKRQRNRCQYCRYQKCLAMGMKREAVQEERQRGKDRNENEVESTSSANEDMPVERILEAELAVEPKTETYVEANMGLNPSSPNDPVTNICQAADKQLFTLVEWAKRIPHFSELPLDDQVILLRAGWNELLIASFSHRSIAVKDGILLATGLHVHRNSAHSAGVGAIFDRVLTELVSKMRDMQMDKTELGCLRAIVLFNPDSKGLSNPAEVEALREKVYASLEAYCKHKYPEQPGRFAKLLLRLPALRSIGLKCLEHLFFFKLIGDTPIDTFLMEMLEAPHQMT
Sequence of Peroxisome proliferator-activated receptor delta (Homo sapiens) (Q03181 whole entry, looked up): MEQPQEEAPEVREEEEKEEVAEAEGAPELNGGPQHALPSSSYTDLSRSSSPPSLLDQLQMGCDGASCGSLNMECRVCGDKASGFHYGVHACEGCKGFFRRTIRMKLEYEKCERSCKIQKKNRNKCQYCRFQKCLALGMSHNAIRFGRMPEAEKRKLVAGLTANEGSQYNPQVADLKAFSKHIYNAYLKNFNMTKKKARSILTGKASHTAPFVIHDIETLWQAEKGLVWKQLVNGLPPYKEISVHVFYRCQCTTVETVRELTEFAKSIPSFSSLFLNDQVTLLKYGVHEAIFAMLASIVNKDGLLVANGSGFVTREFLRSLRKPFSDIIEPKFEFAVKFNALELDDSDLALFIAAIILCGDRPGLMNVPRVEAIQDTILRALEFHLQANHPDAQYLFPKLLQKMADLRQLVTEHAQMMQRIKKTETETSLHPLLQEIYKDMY

For the molecule `S=C=Nc1ccccc1`, the Potency result in experiment [1], in experiment [2], in [3], in experiment [4], in experiment [5] and in experiment [6] was “inactive” throughout. Also, the Potency entry in experiment [7], in experiment [8], in [9], in experiment [10], in [11] and in experiment [12] was “inactive” throughout. For the same molecule, the Potency result in experiment [13] is “inactive”.

Take `CCCCCCCc1ccc(O)cc1`: the Potency was 21.9 µM (active) in experiment [1] and 54.9 µM (active) in experiment [11]. In addition, the Potency result in experiment [14], in experiment [15], in [4], in experiment [5], in [7] and in [8] was “inactive” throughout. The Potency entry in experiment [9] and in experiment [16] was “inactive” throughout.

For the molecule `O=C(O)CCCCCCNC1c2ccccc2CCc2ccccc21`, the Potency entry in [1], in [15], in experiment [17], in experiment [2], in experiment [18] and in experiment [5] was “inactive” throughout. The Potency result in [19], in experiment [6], in [7], in experiment [8], in [20] and in experiment [10] was “inactive” throughout. The Potency entry in experiment [16], in experiment [11] and in experiment [13] was “inactive” each time. Also, the Potency in [12] is 10.7 µM (active).

In the case of `Nc1c(Cl)c(Cl)c(Cl)c(Cl)c1Cl`, the Potency result in experiment [1], in experiment [4], in [7], in experiment [8], in [9] and in [10] was “inactive” throughout. Also, the Potency result in experiment [16] is “inactive”.

As to `Clc1ccc(C(Cl)(Cl)Cl)cc1Cl`, the Potency result in experiment [1], in experiment [14], in experiment [15], in experiment [17], in [5] and in [19] was “inactive” each time. Also, the Potency result in experiment [6], in [7], in experiment [8], in experiment [9], in experiment [16] and in [11] was “inactive” each time. Further, the Potency entry in experiment [12] and in experiment [13] was “inactive” throughout.

As to `CCCCON=O`, the Potency result in experiment [1], in experiment [14], in [15], in [17], in experiment [3] and in [4] was “inactive” in each case. Moreover, the Potency entry in [5], in experiment [19], in experiment [8], in [9], in experiment [10] and in experiment [11] was “inactive” each time. The Potency result in [12] is “inactive”.

Turning to `BrCC(Br)(Br)Br`, the Potency result in experiment [1], in experiment [14], in experiment [3], in experiment [4], in experiment [5] and in experiment [19] was “inactive” each time. In addition, the Potency entry in experiment [6], in experiment [7], in experiment [8], in experiment [20], in [16] and in [11] was “inactive” each time. In [12], the Potency entry was “inactive”. Besides, the Potency in experiment [10] was 50.3 µM (active).

Take `Cc1ccc2cc3c(ccc4ccccc43)c3c2c1CC3`: the Potency entry in experiment [1], in [15], in [3], in experiment [4], in [5] and in experiment [19] was “inactive” each time. Further, the Potency entry in experiment [6], in experiment [7], in [8], in experiment [20], in [10] and in experiment [16] was “inactive” in each case. Moreover, the Potency entry in experiment [11], in [12] and in experiment [13] was “inactive” each time.
